# Assay results as given in PubChem BioAssay AID2284377 (EPA ToxCast).
# Results filed as inconclusive are left out. Calls of active or inactive are those of the source. The calls were made as follows: active = hit-call score of the fitted dose curve at least 0.9, where 1 is the maximum; inconclusive = response in the unintended direction; inactive = score below 0.9.
# Target: Estrogen receptor (Homo sapiens) (UniProt P03372)
# Assay: ERF_TW_NR_COA_hESR1: Eurofins (ERF) Nuclear Receptor (NR) Functional Coactivator Assay for human Estrogen Receptor alpha (ERa) Agonism
# Experimental: ERF_TW_NR_COA_hESR1 is a biochemical, single-readout assay that uses extracted gene-proteins in a cell-free assay. Measurements were taken 0.16 hours after chemical dosing in a 96-well plate. See ERalpha Human Estrogen NHR Functional Agonist Coactivator Assay, Panlabs.ERF_TW_NR_COA_hESR1 is an assay component calculated from the ERF_TW_NR_COA_hESR1 assay. It is designed to measure FRET using a type of binding reporter as detected by fluorescence intensity of estriol with fluorimetry technology.Data from the assay component ERF_TW_NR_COA_hESR1 was analyzed at the assay endpoint, ERF_TW_NR_COA_hESR1, in the positive analysis fitting direction relative to DMSO as the negative control and baseline of activity. Using a type of binding reporter, gain-of-signal activity can be used to understand changes in binding as they relate to gene ESR1. To generalize the intended target to other relatable targets, this assay endpoint is annotated to the nuclear receptor intended target family, where the subfamily is steroid.
# Test compound and/or vehicle is incubated with the 7 nM estrogen receptor alpha (ERalpha)-LBD and coactivator peptide for 10 minutes at RT. Determination of the amount of complex formed is read spectrofluorimetrically at 520 nm/490 nm. Test compound-induced increase fluorescence by 50 percent or more (>/=50%) relative to the 1 uM Estriol response indicates possible ERalpha receptor agonist activity.
# Estrogen receptor (Homo sapiens), sequence (P03372 whole entry, looked up): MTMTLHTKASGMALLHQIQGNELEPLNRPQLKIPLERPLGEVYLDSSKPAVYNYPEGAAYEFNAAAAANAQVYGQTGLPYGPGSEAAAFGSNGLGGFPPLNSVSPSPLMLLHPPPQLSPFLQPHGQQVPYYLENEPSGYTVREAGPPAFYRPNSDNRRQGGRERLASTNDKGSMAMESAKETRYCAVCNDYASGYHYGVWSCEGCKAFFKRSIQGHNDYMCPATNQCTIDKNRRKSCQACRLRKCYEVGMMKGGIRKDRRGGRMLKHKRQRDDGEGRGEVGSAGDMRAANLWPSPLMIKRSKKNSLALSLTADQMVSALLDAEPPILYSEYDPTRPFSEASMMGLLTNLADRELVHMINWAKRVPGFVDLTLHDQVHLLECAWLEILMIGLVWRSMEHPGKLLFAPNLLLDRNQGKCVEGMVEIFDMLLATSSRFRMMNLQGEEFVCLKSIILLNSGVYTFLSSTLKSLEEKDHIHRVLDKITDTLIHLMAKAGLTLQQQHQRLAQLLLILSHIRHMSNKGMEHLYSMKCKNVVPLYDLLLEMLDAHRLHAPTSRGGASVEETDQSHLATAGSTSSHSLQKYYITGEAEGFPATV
SMILES,outcome,AC50
NS(=O)(=O)C(F)(F)C(F)(F)C(F)(F)C(F)(F)C(F)(F)C(F)(F)C(F)(F)C(F)(F)F,inactive,–
OCC(F)(F)OC(F)(F)C(F)(F)OC(F)(F)C(F)(F)OC(F)(F)F,inactive,–
OCC(F)(F)OC(F)(F)C(F)(F)OC(F)(F)C(F)(F)OC(F)(F)CO,–,3.43 µM (active)
